Only some compounds are listed: those with a hit (about 1.4% of all), similar ones and a draw of the others.
LDHA inh = qHTS assay for inhibitors of human lactate dehydrogenase. activity change, % (values are at about 110 or 230 µM). L-lactate dehydrogenase A chain (Homo sapiens), P00338. 480,000 compounds, 0.15% hits. purified LDHA, NADH/diaphorase-resazurin fluorescence; stronger effect = lower value; in the data active = activity change below about -30%; inconclusive = mostly about -25% to -30%;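 also: plate controls were DMSO wells for no effect and wells without enzyme for full effect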
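LDH5 2 nM; NADH 0.06 mM, pyruvate 0.2 mM; 200 mM Tris pH 7.4, EDTA, Tween-20; 5 min RT. Detection: diaphorase 0.133 mg/mL + resazurin 37 µM, fluorescence ex540/em590 at 0 and 20 min; normalized to enzyme-free and DMSO wells.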
PKM2 activator = qHTS Assay for Activators of Human Muscle isoform 2 Pyruvate Kinase | Potency, µM (doses to about 57.5 µM), for the others: at the highest dose activation, actives largely listed as activators | Pyruvate kinase PKM (Homo sapiens), P14618 | purified PKM2, Kinase-Glo ATP luminescence, activation; response scale: 0% is enzyme alone, no compound | 260,000 compounds, 0.34% hits; also: potency is read from the fitted curve at half-maximal effect; nearly all actives have a fitted effect of over 55% in size
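ATP formation by purified human PK-M2, quantified via coupled luciferase luminescence after 1 h at room temperature with 0.1 mM ADP and 0.5 mM PEP final.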
IDH1 R132H inh = qHTS for Inhibitors of mutant isocitrate dehydrogenase 1 (IDH1): qHTS | 390,000 compounds, 0.093% hits | Potency, µM (doses to about 76.6 µM), inactives show at the highest dose activity change, negative = inhibition, most hits filed as inhibitors | Isocitrate dehydrogenase [NADP] cytoplasmic (Homo sapiens), O75874 | AID 602179, 2012 | IDH1-R132H enzyme, NADPH consumption, diaphorase/resazurin fluorescence; also: potency is read from the fitted curve at half-maximal effect; nearly all actives have a fitted effect of over 65% in size
Target sequence (O75874 whole entry R132H, stated change not applied): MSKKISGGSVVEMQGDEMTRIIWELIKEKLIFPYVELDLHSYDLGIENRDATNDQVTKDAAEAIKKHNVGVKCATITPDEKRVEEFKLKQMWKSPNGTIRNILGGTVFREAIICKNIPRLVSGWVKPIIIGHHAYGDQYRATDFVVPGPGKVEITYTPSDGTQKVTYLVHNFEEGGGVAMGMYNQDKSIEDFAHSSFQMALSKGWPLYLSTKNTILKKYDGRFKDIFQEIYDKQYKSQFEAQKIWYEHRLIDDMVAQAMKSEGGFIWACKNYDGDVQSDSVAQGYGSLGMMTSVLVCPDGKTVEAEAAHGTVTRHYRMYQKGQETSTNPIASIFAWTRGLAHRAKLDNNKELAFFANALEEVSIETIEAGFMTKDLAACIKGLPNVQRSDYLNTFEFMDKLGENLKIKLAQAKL
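IDH1-R132H (0.5 ug/mL dispensed) in pH 7.5 Tris buffer was preincubated 30 min with compound, then given a substrate mix of 0.016 mM NADPH and 2 mM alpha-KG for 80 min at room temperature; remaining NADPH was read by diaphorase/resazurin fluorescence.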
TrxR1 substrate = qHTS Assay for Substrates of Mammalian Selenoprotein Thioredoxin Reductase 1 (TrxR1): qHTS | Thioredoxin reductase 1, cytoplasmic (Rattus norvegicus), O89049 | purified TrxR1 substrate turnover, NADPH consumption readout | Potency, µM (top dose mostly 114 µM), without a hit: at the highest dose activity change, negative = substrate turnover | 390,000 compounds, 0.01% hits; also: potency is read from the fitted curve at half-maximal effect; nearly all actives have a fitted effect of over 50% in size
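Rat TrxR1, dispensed at 90 nM, was prereduced with 400 uM NADPH (final) for 5 min at ~22 deg C, then incubated with compound 15 min before 400 uM selenite. A first-read NADPH fluorescence drop versus no-compound background flagged substrates.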
GLS inh = qHTS for Inhibitors of Glutaminase (GLS); Glutaminase kidney isoform, mitochondrial (Homo sapiens), O94925; GLS enzymatic activity, qHTS titration; Potency, µM (doses to about 45.5 µM), for the others: at the highest dose activity change, negative = inhibition, most hits filed as inhibitors; 410,000 compounds, 0.21% hits; also: potency is read from the fitted curve at half-maximal effect
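Coupled fluorescence readout: glutamate oxidase/HRP/Amplex Red detect glutamate formed by hKGA from L-glutamine (1 mM solution added). Buffer 45 mM KH2PO4 pH 8.2, 0.02% Tween-20; reads at t0 and 30 min RT.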
rTrxR1 inhibitor = qHTS Assay for Inhibitors of Mammalian Selenoprotein Thioredoxin Reductase 1 (TrxR1): qHTS | Thioredoxin reductase 1, cytoplasmic (Rattus norvegicus), O89049 | recombinant rTrxR1, NADPH fluorescence consumption, selenite substrate | Potency, µM (titrated, usually from 114 µM), for inactives: at the highest dose activity change, negative = inhibition, most hits filed as inhibitors | 390,000 compounds, 1% hits | AID 588453, 2011; also: potency is read from the fitted curve at half-maximal effect; nearly all actives have a fitted effect of over 65% in size
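Rat TrxR1 (90 nM in the dispensed reagent) was pre-reduced with 400 uM NADPH for 5 min at room temperature, then incubated with compound for 15 min. After 400 uM selenite was added, NADPH fluorescence (Ex 340/Em 450 nm) was followed for 8 min.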
* marks the source's active call; other numbers are inactive results; ? = inconclusive; nt = not tested or not shown; [ ] = remark or other dose. Unless noted, calls follow the shape of the dose curve; as a rule, active = well fitted curve in the direction sought with a large enough effect; inconclusive = small, poorly fitted or top-dose-only effect, or another doubt; inactive = no such curve, though single readings can be large; an effect the other way counts as inactive or inconclusive. Unless noted, % is scaled to controls: 0 for no effect and ±100 for the full control effect.

SMILES | LDHA inh | PKM2 activator | IDH1 R132H inh | TrxR1 substrate | GLS inh | rTrxR1 inhibitor
CC(=O)N(c1cccc(C)c1)C1SC(=O)N(c2ccccc2)C1=O (stereo not given) | -2 | 0.4µM* | 1% | 9%[57.1 µM] | 14% | 9%[57.1 µM]
Cc1ccc(NC(=O)CSc2nc(-c3ccc(C(C)(C)C)cc3)nc3cc(=O)[nH]n23)cc1C | -41* | nt | 17% | 5%[57.1 µM] | 7% | 9%[57.1 µM]
CCc1sc(C(=O)OCc2ccccc2C#N)cc1C | 0 | nt | nt | nt | nt | nt
CCN(Cc1ccncc1)S(=O)(=O)c1ccc(C(C)=O)cc1 | -4 | 22µM* | 7% | 3% | 0% | ?
CC1=C(C#N)C(=O)NC(=O)/C1=C\c1ccc(-c2cc(C)c(C)cc2[N+](=O)[O-])o1 | 15 | ? | ? | 0%[57.1 µM] | 11µM* | 14µM*
COc1cc(Cl)c(C)cc1NC(=O)CSc1ncc(S(=O)(=O)c2ccc(C(C)(C)C)cc2)c(=O)[nH]1 | -39* | nt | -29% | -5% | ? | -19%
Cc1c(Cl)cccc1NS(=O)(=O)c1ccccc1 | 4 | nt | 7% | 26%[57.1 µM] | 8% | 45%[57.1 µM]
Cc1cc(NC(=O)CS(=O)CC(=O)Nc2c(C)cccc2C)ccc1-n1cnnn1 (stereo not given) | -6 | 3% | -1% | 4% | 8% | 10%
Nc1ccc(O)cc1 | 17 | nt | nt | ? | 13µM* | 14µM*
COc1ccc(-n2cc(C(=O)Nc3ccc(F)c(F)c3)nn2)cc1 | 8 | nt | nt | nt | nt | nt
O=c1c(Cl)c(Cl)cnn1Cc1ccccc1Cl | -3 | 21% | 4% | 5% | -4% | 20µM*
COC(=O)c1c(S(C)(=O)=O)nc(-c2ccccc2)[nH]c1=O | -2 | 8% | 6% | -1% | 3% | 40µM*
Cc1ccc2occ(CN3CCN(Cc4ccccc4)CC3)c(=O)c2c1 | nt | -1% | nt | nt | nt | nt
COc1ccc(S(=O)(=O)n2nc(OC(C)=O)cc2N)cc1 | -3 | 0% | 8% | 0% | 56% | 18µM*
O=C(O)c1ccc2c(c1)C1C=CCC1C(c1ccncc1)N2 (stereo not given) | 8 | 8% | 3% | -3% | 2% | -2%
O=C(On1c(-c2ccccc2)nc2ccccc2c1=O)c1ccco1 | -6 | 18% | 1% | 9% | 65% | 5µM*
FC(F)(F)c1ccc(C2Nc3cccc4cccc(c34)N2)cc1 | 3 | 2% | -2% | -6% | 0% | 28µM*
CC1=C(/C=C/C(C)=C/C=C/C(C)=C/CO)C(C)(C)CCC1 | 4 | nt | -14% | 0% | -9% | 50µM*
COc1ccc(C(=O)COC(=O)Cc2coc3cc4c(cc23)CCC4)cc1OC | 5 | nt | nt | nt | nt | nt
CC(C[N+](C)(C)C)OC(=O)C1(c2ccccc2)CCCC1 (stereo not given) | -31* | 0% | -2% | 4% | -3% | 32%
N=c1nc(-c2ccccc2)n(-c2ccccc2)s1 | -71* | nt | nt | -9% | nt | ?
CCOC(=O)c1c(C)oc2c1c(C(c1cccnc1)N1CCCCC1)c(O)c1ccccc12 (stereo not given) | 36 | -3% | -1% | 2% | 34% | 7.1µM*
CCOC(=O)COc1ccc2nsnc2c1Cl | 0 | -3% | -3% | 51%[57.1 µM] | 5% | -13%[57.1 µM]
CC1(C)Cc2noc(N)c2C(C)(C)N1O | 4 | -11% | 3% | 4% | 29% | 1.6µM*
COc1ccccc1NC(=O)c1cnn(-c2ccccc2)c1-n1cccc1 | -9 | nt | 20% | -3% | -15% | -15%
SMILES | LDHA inh | PKM2 activator | IDH1 R132H inh | TrxR1 substrate | GLS inh | rTrxR1 inhibitor
O=C(Cc1cccs1)NC1C(=O)N2C(C(=O)[O-])=C(C[n+]3ccccc3)CSC12 (stereo not given) | nt | nt | nt | nt | 11µM* | nt
CCc1cccc(C)c1NC(=O)c1cc(C)oc1C | 4 | 5% | 3% | 2% | 0% | 3%
CCOC(=O)c1noc2nc(C)n(Cc3nc(-c4ccc(OC)c(OC)c4)oc3C)c(=O)c12 | 2 | nt | nt | nt | nt | nt
CCN1CCN(c2cc(N3CCN(C(=O)c4ccco4)CC3)c3c4c(onc24)-c2ccccc2C3=O)CC1 | 22 | 6%[0.46 µM] | 2% | -11% | ? | -24%
Cc1cc(NC(=O)CCC(=O)N(c2cccnc2)C(C(=O)NC2CCCC2)c2ccccc2F)no1 (stereo not given) | -2 | -22% | ? | -1% | 5% | 2%
Cc1ccc(/C=C/C(=O)N2CCc3ccccc32)o1 | -2 | 9% | -1% | -5% | -14% | 3.2µM*
Cn1nc(CC(=O)N2CCC(C(=O)N3CCCCCC3)CC2)c2ccccc2c1=O | -9 | nt | nt | nt | nt | nt
CCOC(=O)N1CC=C2C(C#N)=C(N)C(C#N)(C#N)[C@H](c3cccs3)C2C1 (stereo not given in full) | -1 | -1% | -9% | 9%[57.1 µM] | 1% | -19%
COc1ccc(C(NC(=O)C2CCCC2)c2nccc3cc(OC)c(OC)cc23)cc1OC (stereo not given) | 7 | nt | nt | nt | nt | nt
Cc1nc2ccccc2nc1SCC(=O)N1CCCC(C)C1 (stereo not given) | 1 | nt | nt | nt | nt | nt
Cc1ccc(/C=C/C(=O)OCC(=O)N2CC(=O)Nc3ccccc32)o1 | 3 | 11% | -3% | -7%[57.1 µM] | -17% | 28µM*
Cc1ccc(S(=O)(=O)CCC(=O)N(CCCN2CCOCC2)c2nc3ccccc3s2)cc1 | 1 | nt | 1% | -2% | -1% | 28µM*
COc1cc2oc(=O)c(CC(=O)NC3CCS(=O)(=O)C3)c(C)c2cc1Cl (stereo not given) | 6 | nt | nt | nt | nt | nt
Cc1ccc(/C=C/C(=O)N2CCN(c3ncccn3)CC2)o1 | -2 | 19% | 0% | -11% | ? | 22µM*

Compound activity as filed in PubChem.
